Hits are enriched below; roughly 1.2% of the tested compounds scored in any of these assays.
B2AR arrestin: qHTS assay of beta-arrestin-biased ligands of beta2-adrenergic receptor; Beta-2 adrenergic receptor (Homo sapiens), P07550; beta-arrestin recruitment to beta2AR, cell-based reporter; Potency, µM (highest dose often 46.1 µM), most hits filed as activators; hit rate 0.02% among 330,000; AID 492947, 2010; also: nearly all actives have a fitted effect of over 65% in size
Target sequence (P07550 whole entry, looked up): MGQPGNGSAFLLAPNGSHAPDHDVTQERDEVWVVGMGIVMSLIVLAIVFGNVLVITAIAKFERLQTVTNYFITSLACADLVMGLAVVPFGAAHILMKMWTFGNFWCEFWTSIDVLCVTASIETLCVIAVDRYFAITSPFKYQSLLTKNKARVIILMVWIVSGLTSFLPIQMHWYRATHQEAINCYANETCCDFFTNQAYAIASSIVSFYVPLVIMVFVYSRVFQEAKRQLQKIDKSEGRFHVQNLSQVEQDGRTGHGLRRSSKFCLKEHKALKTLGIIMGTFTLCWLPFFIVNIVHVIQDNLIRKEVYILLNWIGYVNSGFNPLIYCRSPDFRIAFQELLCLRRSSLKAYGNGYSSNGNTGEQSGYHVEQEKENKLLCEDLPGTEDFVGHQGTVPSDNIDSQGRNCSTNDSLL
ERG-DNA inh: qHTS for Small Molecule Inhibitors of the ERG Ets/DNA interaction | fluorescence polarization, His-ERG Ets domain / labelled DNA | Transcriptional regulator ERG (Homo sapiens), P11308 | hit rate 0.028% among 370,000 | Potency, µM (top dose mostly 76.9 µM), actives largely listed as inhibitors; active = well fitted inhibition curve with a large enough effect in the polarisation, with a control signal flat; inconclusive = small, poorly fitted or top-dose-only effect, or effect the other way, or a change in a side signal; inactive = no such curve, though single readings can be large or run the other way; the % refers to the polarisation;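 also: polarization taken with two DNA probes labelled with fluorescein and Texas red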
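His-tagged ERG Ets domain (1 uM in the protein solution; 300mM KCl, 50mM Tris-HCl, 1mM EDTA, 1mM DTT, pH 7.5) received compound, then a probe mix of 5 nM fluorescein-DNA and 100nM Texas-615-DNA. Fluorescence polarization was read for both dyes.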
BRCA1 expr up: qHTS Assay to Identify Small Molecule Activators of BRCA1 Expression | MCF7-BRCA1-FFLuc reporter, luminescence, 48 h; response scale: scaled: vehicle 0%, 10 µM genistein 100% | Potency, µM (doses to about 46.1 µM), hits mostly activators | hit rate 1.1% among 380,000 | AID 624202, 2012; also: nearly all actives have a fitted effect of over 80% in size
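MCF7-BRCA1-FFLuc cells, 2000/well in phenol-red-free MEM, attached 2 h then treated 48 h at 37 C. Luciferase luminescence read 15 min after reagent; normalized to genistein maximum activation (10microM) and DMSO, concentration-response fitted.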
Mito fusion act: qHTS Assay for Small Molecule Inhibitors of Mitochondrial Division or Activators of Mitochondrial Fusion; S. cerevisiae fusion-defective mutant growth rescue, CellTiterGlo 48 h; Potency, µM (doses to about 46.1 µM), hits mostly activators; hit rate 0.23% among 320,000; AID 485298, 2010; also: nearly all actives have a fitted effect of over 45% in size
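Yeast fusion mutant, YPEG (non-fermentable carbon), compound, 48 h at 37C non-permissive; CellTiterGlo added, 10 min RT, luminescence read. Rescued growth = division inhibition.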
Of the large screens only hits and unclear results are named; the others gave an inactive call. Unless noted, calls follow the shape of the dose curve; as a rule, active = well fitted curve in the direction sought with a large enough effect; inconclusive = small, poorly fitted or top-dose-only effect, or another doubt; inactive = no such curve, though single readings can be large; an effect the other way counts as inactive or inconclusive.

COc1ccc(NC(=O)CC2CC3CCC2C3)cn1 (stereo not drawn)	BRCA1 expr up 13µM
CC(NC(=O)Cn1c(=O)oc2cc(S(=O)(=O)NCc3ccccc3)ccc21)c1ccccc1 (stereo not drawn)	none (no result: B2AR arrestin, Mito fusion act)
COc1ccc2cc(C#N)c(SCC(=O)N3CCCC3)nc2c1	BRCA1 expr up 11µM
COc1ccc(N2C(N)=C(C#N)C(c3cc(CN4CCOCC4)cs3)C3=C2CCCC3=O)cc1 (stereo not drawn)	none (no result: B2AR arrestin, BRCA1 expr up)
COc1ccc2nc(NC(=O)CSc3ccccc3)sc2c1	BRCA1 expr up 10µM
CC(=O)Oc1ccccc1C1=NN(C(=O)/C=C/c2ccccc2)C(c2ccccc2)C1 (stereo not drawn)	Mito fusion act 16µM
O=C(CSc1nnc2ccccn12)N1CCc2ccccc21	BRCA1 expr up 2.82µM
CCOC(=O)c1c(C)[nH]c(C=O)c1Cc1cccc(Cl)c1	Mito fusion act 13µM
O=C(NC(=S)Nc1cccc2[nH]ncc12)c1ccccc1	BRCA1 expr up 10µM
Cc1cc(O)ccc1N/C=C/c1onc(C)c1[N+](=O)[O-]	BRCA1 expr up inconclusive
O=C1CCn2nc(-c3ccc(Cl)cc3)cc2N1	BRCA1 expr up 4µM
CCC(C(=O)N(C)Cc1ccccc1)n1nc(C)c2sc3ccccc3c2c1=O (stereo not drawn)	none (no result: B2AR arrestin, BRCA1 expr up, Mito fusion act)
Cc1cc2cc(CNC(=S)Nc3ccc(OC(F)(F)F)cc3)ccc2n1C	ERG-DNA inh 20µM
CC(C)(C)c1ccccc1OCC(=O)Nc1ccccc1C(=O)NCc1cccnc1	Mito fusion act 16µM
COc1ccc(C(=O)NCCSC2CCCCC2)cc1	BRCA1 expr up 1.8µM
O=C(CN1CCN(S(=O)(=O)c2ccc(F)cc2)CC1)Nc1ccc(F)cc1F	Mito fusion act 35µM
Cc1c(C(=O)NCc2ccc3c(c2)cc(C)n3C)cccc1[N+](=O)[O-]	ERG-DNA inh 28µM
CCOC(=O)c1cnc(-n2nc(C)cc2C)nc1NC	B2AR arrestin 17.8µM
O=C(Cn1c2ncccc2c(=O)n1-c1ccccc1)NCc1ccccc1Cl	none (no result: B2AR arrestin, BRCA1 expr up, Mito fusion act)
O=C(CNC(=O)c1ccc2ccccc2c1)NC1CCCCC1	none (no result: Mito fusion act)
O=C(Nc1cc(Cl)ccc1O)c1cc(-c2ccco2)on1	BRCA1 expr up 6.31µM
CN(C)c1ccc(C=NNC(=S)Nc2ccc(F)cc2)cc1	BRCA1 expr up 3.98µM (no result: B2AR arrestin, Mito fusion act)
CN(C)CCCNc1oc(-c2ccc(Cl)cc2)nc1C#N	none
N/C(=N\OC(=O)COc1ccc(Cl)cc1)c1cccnc1	none
O=C(Nc1ccsn1)c1ccc(Cl)cc1Cl	BRCA1 expr up 2.5µM
Cc1cc(C(=O)Nc2ccc3[nH]ccc3c2)no1	BRCA1 expr up 6.31µM
COc1ccc2c(c1)-c1nc(NC(=O)c3ccco3)sc1CC2	none
CC1CCN(S(=O)(=O)c2ccc3c(c2)oc(=O)n3CC(=O)NCc2ccc(F)cc2)CC1	none (no result: B2AR arrestin, BRCA1 expr up, Mito fusion act)
Clc1ccc(-c2nc(CSc3ccccn3)cs2)cc1	BRCA1 expr up 10µM (no result: B2AR arrestin, ERG-DNA inh, Mito fusion act)
CCOc1ccc(NC(=O)CN2CCCN(Cc3cc(C)ccc3C)S2(=O)=O)cc1	none (no result: B2AR arrestin, BRCA1 expr up, Mito fusion act)
O=C(NC(=S)NC1CCCCC1)c1ccc(F)cc1	BRCA1 expr up 11.2µM
O=C(CSc1nnc2ccccn12)c1ccc2c(c1)OCCO2	BRCA1 expr up 7.08µM
O=[N+]([O-])c1cc(Cl)ccc1Nc1nc(Nc2ccc(Cl)cc2[N+](=O)[O-])nc(N2CCOCC2)n1	none (no result: B2AR arrestin, ERG-DNA inh, Mito fusion act)
O=C(Cc1ccc(-c2ccccc2)cc1)NO	none (no result: B2AR arrestin, ERG-DNA inh, Mito fusion act)
Fc1cccc(CSc2ccc(-c3ccc4c(c3)OCO4)nn2)c1	none
CC(c1ccccc1)n1c(-c2cccs2)nc2c(c(=O)c3ccccc3n2C)c1=O (stereo not drawn)	Mito fusion act 22.4µM
CCOc1ccc(CNS(=O)(=O)c2ccc3c(c2)CC(C)N3C(C)=O)cc1OC (stereo not drawn)	none (no result: B2AR arrestin, BRCA1 expr up, Mito fusion act)
Cc1cc(C)cc(NC(=O)CCc2c(C)nc3c(c2C)c(=O)n(C)c(=O)n3C)c1	none (no result: B2AR arrestin, Mito fusion act)
Cc1cc2ccccc2n1CCNC(=O)c1ccc(S(=O)(=O)N2CCCCC2)cc1	ERG-DNA inh 25µM
Cc1cc2cc(CNC(=O)c3ccc(S(=O)(=O)N4CCOCC4)cc3)ccc2n1C	ERG-DNA inh 28µM
O=C(N/N=C\c1ccc(F)cc1)c1ccc(F)cc1	BRCA1 expr up 11.2µM
CCC(=O)n1nc(-c2ccc(Cl)cc2)nc1SC	BRCA1 expr up 10µM
Nc1nc(COc2ccc3ccccc3c2)cs1	BRCA1 expr up 6.3µM (no result: B2AR arrestin, ERG-DNA inh)
Cc1[nH]c2ccccc2c1C(=O)C(=O)Nc1ccc2c(c1)OCO2	BRCA1 expr up 2.51µM
N=c1oc2ccccc2cc1C(=O)NC1CCCCCC1	BRCA1 expr up 4.47µM
CCc1ccc(-n2nc(CO)c(C(=O)NC)n2)cc1	none (no result: B2AR arrestin, BRCA1 expr up, Mito fusion act)
CC1CCCC(NC(=O)c2n[nH]c(=O)c3ccccc23)C1C (stereo not drawn)	BRCA1 expr up 11µM
Cc1ccc(CNc2ncnc3nc[nH]c23)cc1	none (no result: B2AR arrestin, ERG-DNA inh, Mito fusion act)
COCc1cn(-c2nc3ccccc3s2)nn1	BRCA1 expr up 11µM (no result: B2AR arrestin, ERG-DNA inh, Mito fusion act)
N#CCCCc1cn(-c2nc3ccccc3s2)nn1	BRCA1 expr up 10µM (no result: B2AR arrestin, ERG-DNA inh, Mito fusion act)
Cc1cc(NC(=O)c2ccc(Cl)cc2Cl)no1	none
CCOC(=O)Cn1nc(-c2ccccc2)c2cnc3ccc(OCC)cc3c21	none (no result: B2AR arrestin, Mito fusion act)
CCc1ccc(OCC(=O)O/N=C(\N)c2ccncc2)c(Br)c1	BRCA1 expr up inconclusive
Fc1cccc2sc(Nc3nc4cc5c(cc4s3)OCO5)nc12	Mito fusion act inconclusive
Cc1ccc(-c2cc(C(=O)N3CCN(c4ccccc4O)CC3)c3ccccc3n2)o1	BRCA1 expr up 4.47µM
CC(=O)c1ccc(NC(=O)C2CCC(CNS(=O)(=O)c3ccc4c(c3)CCCC(=O)N4)CC2)cc1 (stereo not drawn)	none (no result: B2AR arrestin, Mito fusion act)
N/C(=N\OC(=O)COc1ccc(Cl)cc1Br)c1ccncc1	BRCA1 expr up 2.5µM
CC(C)(C)OC(=O)N1CCC(c2c(C(=O)NC3CCN(Cc4ccccc4)CC3)cnn2-c2ccc(F)cc2F)CC1	none (no result: B2AR arrestin, BRCA1 expr up, Mito fusion act)
CCN(Cc1ccccc1)C(=O)c1oc2ccc(S(=O)(=O)N3CCOCC3)cc2c1C	Mito fusion act 10µM
O=C(CSc1ncccn1)N1CCCc2ccccc21	none
COc1cc(NC(=O)Cn2nc(C(F)(F)F)c3c2CCCC3)c(OC)cc1Cl	none (no result: B2AR arrestin, BRCA1 expr up, Mito fusion act)
CN(C)c1nc2ccc(OCCN3CCCCC3)cc2s1	BRCA1 expr up 11.2µM
